The source of these data is ChEMBL document CHEMBL4513216, “Probing the Open Global Health Chemical Diversity Library for Multistage-Active Starting Points for Next-Generation Antimalarials” (ACS Infect Dis, 2020).

In all, about 69,000 compounds went through this assay and about 8,600 (12%) showed an effect of 50% or more. Only a selection was taken, and strong results are over-represented in it overall.

This assay relates to Plasmodium berghei. Put plainly: Screen against P. berghei liver stage (PbLuc), transformed with Luciferase, at 10uM. It is filed as functional, HepG2. Conditions: tested at 10 uM.
For the molecule `CN1CCN(CCOc2ccc(NC(=O)c3ccc[nH]3)cc2)CC1`, the INHIBITION amounted to -23.5%. The result for `Cc1noc(C)c1CN1CCC(N(C)Cc2nnc(C3CC3)n2C)C1` (configuration not stated) reads 19.2%; that for `O=C(CC1CCCC1)N1CCC(c2cc3ncccc3c(O)n2)CC1`, -2.11%.

Consider `CCOCCN1CCN(c2ccc(C#N)cn2)CC1CC` (configuration not stated), for which the INHIBITION was 2.91%.

For the molecule `COc1ccccc1[C@@H]1CN(Cc2ccc3nsnc3c2)C[C@H]1C(=O)O`, the INHIBITION is recorded as 68.2%. On to `COCCN1CCCC(c2ccnc3c(C(N)=O)cnn23)C1` (configuration not stated), for which the INHIBITION is recorded as 37.7%.

As to `CC(C)C(Sc1cccs1)C(=O)NCc1cccnc1` (configuration not stated), the INHIBITION was determined as 18.4%. Consider `Cc1cnn(C2CN(CC(O)c3ccc(F)cc3)C2)c1` (configuration not stated), for which the INHIBITION is -30.1%. On to `CN(Cc1ncnn1C)c1ccnc(Cc2ccccc2)n1`, for which the INHIBITION came to -7.16%. Turning to `Cn1nc(CN2CCCC2)c2c1CN(CC1CC1)CC2`, the INHIBITION was 11.6%. `O[C@H]1CN(Cc2ccnc(N3CCCC3)n2)CC[C@@]12CCCO2`: the INHIBITION is -14.2%. In the case of `CC1CCN(C(=O)Cn2nc(Br)nc2Br)CC1`, the INHIBITION amounted to -12.7%. `O=C(NC1CC2(CCN(CCO)CC2)Oc2ccccc21)c1csnn1` (configuration not stated): the INHIBITION came out at 34.9%.

`CCCn1nccc1NC(=O)c1ccc(Cl)c(N2CCNC2=O)c1`: the INHIBITION came out at 57%. The result for `c1ccc(Oc2cccc(OC34CCCN(CC3)C4)c2)cc1` (configuration not stated) reads 65.7%; that for `CCN1CC(C(=O)NCc2cccnc2-n2cccn2)CC1=O` (configuration not stated), -10.1%.

As for `Cc1occc1C(=O)N1CCC2(CCC(C(=O)NCC3CC3)O2)CC1` (configuration not stated), the INHIBITION worked out at -5.94%. For `Cc1ccncc1-n1cc(CCO)cn1`, the INHIBITION stood at 0.546%. The result for `CCS(=O)(=O)N1C[C@@H](Oc2ccccn2)[C@H]2OCCC[C@H]21` reads -14.4%. With `Cc1nccn1-c1ccc(CNS(=O)(=O)N2CCCCC2C)cn1` (configuration not stated), the INHIBITION was found to be 43.9%. As for `O=C(NCCc1c[nH]cn1)c1ccccc1C1CCNC1` (configuration not stated), the INHIBITION came to 24.4%. The result for `CCN(C1CCN(Cc2ncc(C(C)(C)C)o2)CC1)S(C)(=O)=O` reads 50.8%; that for `CCNc1ncc(CN(CCN(C)C)Cc2ccc(C)s2)cn1`, 35%; that for `O=C(CN1CCOC(CNc2cccnn2)C1)N1CCCCC1` (configuration not stated), -55.4%. The result for `Cc1cc(C)nc(N2CCOC(C)(C(=O)N(C)C)C2)n1` (configuration not stated) reads -11.4%; that for `c1cnc(N2CCCC(c3cc4cccnc4[nH]3)C2)nc1` (configuration not stated), 72.5%; that for `CC1CN(CCOc2ccccc2C#N)CCN1Cc1nccn1C` (configuration not stated), 14.1%. On to `Cc1cc(C)c(C(=O)NC(c2nnc3n2CCNCC3)C(C)C)c(C)c1` (configuration not stated), for which the INHIBITION is 37.7%.

For `COc1ccc2c(C)c(C(=O)NCCCc3csc(N)n3)oc2c1`, the INHIBITION was 43.6%. The result for `COc1ccc(S(N)(=O)=O)cc1C(=O)N(C)Cc1cc(C)on1` reads 51.2%; that for `Cc1nc(C)n(CC2CCCN(CCOc3cccc(F)c3)C2)n1` (configuration not stated), 48.4%; that for `COC(=O)c1cccn1C1CCN(Cc2ccccc2)CC1`, 56.1%.

With `COCC(=O)NCCc1nc(N(C)C)ncc1-c1ccncc1`, the INHIBITION was 14.325%.

As for `CNc1nnc(CCn2nc(C)c(Br)c2C)s1`, the INHIBITION is listed as 7.38%. As to `CC(CNC(=O)N1CCS(=O)(=O)CC1)Cc1cccs1` (configuration not stated), the INHIBITION was determined as 16.1%. For the molecule `O=C1CN(Cc2cn(CC3CCN(C4CCSCC4)CC3)nn2)CCN1`, the INHIBITION amounted to 32.2%. The result for `Cc1ccc(CN2C[C@@H]3CCCO[C@@H]3[C@H](NS(C)(=O)=O)C2)o1` reads 46.6%. As to `CN(C)C[C@]12COC[C@H]1CN(C(=O)CCc1ccccc1)C2`, the INHIBITION is 6.66%. For the molecule `Cc1ccc(C2(CN3CCN(Cc4cnc(C)n4C)CC3)CC2)cc1`, the INHIBITION was 12.8%. For the molecule `CS(=O)(=O)NC[C@H]1OC[C@H]2CN(CCc3ccccc3)CC[C@H]21`, the INHIBITION was 2.7%. In the case of `CC1=C(C(=O)N(C)Cc2n[nH]c3c2CCCCC3)C(C)NC(=O)N1` (configuration not stated), the INHIBITION came to 17.5%. Take `CCOc1ccc(Cl)c(C(=O)N2CCN(C(=O)OC)CC2)n1`: the INHIBITION came out at -6.44%. As for `Cc1ccc(-c2nc(C3CCN(C(=O)c4ccn(C)n4)CC3)no2)cn1`, the INHIBITION was -26.7%.

As to `Cc1nc(CN2CCCC(NCc3csc(C(C)(C)C)n3)C2)no1` (configuration not stated), the INHIBITION is on record as 22.3%. Take `COc1ccccc1C(=O)NS(=O)(=O)c1cncc(Br)c1`: the INHIBITION turned out to be 28.3%.

Turning to `Cc1ccc(C(=O)NC2CCCN(S(C)(=O)=O)C2)c(=O)[nH]1` (configuration not stated), the INHIBITION is given as 19.7%.

For the molecule `Cc1cc(C(=O)N(C)C(C)CC(C)C)on1` (configuration not stated), the INHIBITION amounted to 20.9%. For the molecule `Cc1ccc(CNC(=O)Nc2nncs2)cn1`, the INHIBITION worked out at 27.4%. The result for `CC(C)=CCN1C[C@@H]2CC[C@H]1CN(Cc1cc(=O)[nH]c(=O)[nH]1)C2` reads 39%. Turning to `Cc1cc(Cc2ccccc2F)cc(C2CCCNC2)n1` (configuration not stated), the INHIBITION is on record as 36.9%. The result for `CC(=O)c1ccc(CN2CCCC23CCN(c2ccccn2)CC3)cc1` reads 49.9%.

Take `Cc1nc(-c2ccccc2)sc1CSCCC(N)=O`: the INHIBITION came out at 60.8%. Turning to `O=C1[C@H]2CN(C3CCOCC3)C[C@H]2CN1Cc1ccncc1`, the INHIBITION came to -2.46%. For `Cc1cccc(CN2CC[C@@H]3[C@@H]2CCN3C(=O)Cc2cccs2)n1`, the INHIBITION was 42.1%.

For the molecule `CCN1CCC(NC(=O)CN2CCc3c(nc(C4CC4)n3C)C2)CC1`, the INHIBITION is recorded as 24.8%.

With `O=C(CC1CC1)N1CCC2(CC1)CN(c1ncc(F)cn1)CCO2`, the INHIBITION was 35.7%. The result for `Cc1nnc(C(C)NCC2(c3ccc(F)cc3)CCCCC2)o1` (configuration not stated) reads -14.6%; that for `Cn1cc(CN2CCC[C@]3(C[C@@H](Oc4ncccc4F)CO3)C2)cn1`, 35.5%. The result for `CS(=O)(=O)NC1CCCN(C(=O)Nc2ccccc2Cn2cccn2)C1` (configuration not stated) reads 20.9%. The result for `CC(C)(CNC(=O)c1ccco1)CNC(=O)c1ccco1` reads -18.9%. On to `CN(Cc1ccc(-n2cccn2)cc1)c1nc(N)nc2c1CCNCC2`, for which the INHIBITION was 45%. In the case of `Cn1ncc2c(N3CCCN4CCC[C@H]4C3)nc(C(C)(C)C)nc21`, the INHIBITION is 31.6%. Take `O=C(COCc1ccccc1Cl)N1CCCC(n2ccnc2)C1` (configuration not stated): the INHIBITION is given as 17.5%. With `O=C1CC2(CCN(c3nncs3)C2)CN1c1ccc2c(c1)OCCO2` (configuration not stated), the INHIBITION turned out to be -7.29%. For `CC(=O)c1cc(CN2C[C@@H](N(C)C)[C@H](C(C)C)C2)cs1`, the INHIBITION is 13.7%.

On to `CCc1noc(C(C)N2CCN(C(=O)CN3CCOCC3)CC2)n1` (configuration not stated), for which the INHIBITION turned out to be -25.8%.

In the case of `c1cnnc(N2CCCC(NCc3nc(-c4ccsc4)no3)C2)c1` (configuration not stated), the INHIBITION turned out to be 59.3%. The result for `Cc1cc(NC(=O)NCC2COc3ccccc3C2)no1` (configuration not stated) reads 40%. The result for `CN(C)CCCNCCC(c1ccccc1)C1CCOC(C)(C)C1` (configuration not stated) reads 16.1%; that for `Cc1ccccc1C(C)NC(=O)c1ccc(=O)n(C)c1` (configuration not stated), 25.5%; that for `CC1c2ncc(CN3CCN(C)CC3)n2CCN1Cc1ccsc1` (configuration not stated), 27.3%. The result for `O=C(Cn1c(=O)n(Cc2ccco2)c2ncccc21)NC1CC1` reads 39.7%.

In the case of `CS(=O)(=O)NC1CCc2c(ccc(=O)n2CC2CC2)C1` (configuration not stated), the INHIBITION is 31.3%. Turning to `CCOCC1CN(Cc2cnn(C)c2)Cc2c1cnn2CC` (configuration not stated), the INHIBITION turned out to be 53.2%. Turning to `CN(Cc1ccccn1)C1CC2(CCN(Cc3ccccn3)CC2)C1`, the INHIBITION is 47.4%.

On to `Cc1cnn(CC2CN(c3nnc(C)c(C)c3C#N)CCO2)c1` (configuration not stated), for which the INHIBITION is on record as 15.635%. `Cc1cccc(CNC(=O)Nc2ccn(CCN(C)C)n2)c1`: the INHIBITION stood at -23.8%.

`Cc1nc(CN(CCS(C)(=O)=O)C(C)C)cs1`: the INHIBITION worked out at 53.6%. Take `Cc1cnn(CC2CN(Cc3ccc(C(N)=O)cc3)CCO2)c1` (configuration not stated): the INHIBITION turned out to be 37.4%. With `COCCNC(=O)[C@H]1C[C@@H]2CCN(Cc3ccncc3)C[C@H]2O1`, the INHIBITION is reported as -1.36%. The result for `CN(C)CCNc1ccc(-c2nc(-c3ccccc3F)no2)cn1` reads 80.7%; that for `CCN(CC)CCNc1nc(C(C)C)nc2c(C)nn(CC)c12`, 44.9%. Consider `Cc1nnc(SCC(=O)Nc2csc3nc(=O)c(C)nn23)s1`, for which the INHIBITION is recorded as 36.3%. With `c1coc(-c2[nH]c3ncccc3c2CN2CCCOCC2)c1`, the INHIBITION is reported as 50.1%. With `O=C(c1ccc(Br)o1)N1CCCC(n2cncn2)C1` (configuration not stated), the INHIBITION was 11.8%. Consider `O=C(NCCn1nc(C2CCNC2)c2cccnc21)c1ccccn1` (configuration not stated), for which the INHIBITION is reported as 3.91%. In the case of `CC(=O)N1CCO[C@@H]2CN(C(=O)c3cc(C)oc3C)CC[C@@H]2C1`, the INHIBITION is 26.2%. On to `CCN1CCN(Cc2c(-c3ccco3)[nH]c3ncccc23)CC1`, for which the INHIBITION is listed as 29.3%. As for `N#Cc1ccc(N2CCCC3(CCN(c4cccnc4)CC3)C2)cc1`, the INHIBITION is given as 85.6%. In the case of `CC(C)CN1CC2(CCN(C(=O)c3nc4ncccn4n3)CC2)CC1=O`, the INHIBITION stood at 56%. As for `O=C(CNCCn1cccn1)NCC1(c2ccccc2)CCOCC1`, the INHIBITION is 25.4%. The result for `COC1CCN(C(=O)C2CC(=O)N(c3ccccc3Br)C2)CC1` (configuration not stated) reads 61.7%.

For `Nc1ccc(CC2COc3ccccc3C2)cn1` (configuration not stated), the INHIBITION turned out to be 56.3%. For the molecule `O=C(c1cc(C2CC2)on1)N1C[C@H]2CC[C@](O)(c3ccc(F)cc3)[C@H]2C1`, the INHIBITION came to 1.75%. The result for `Cn1nc2c(cc1=O)CN(Cc1nc(-c3ccccn3)no1)CC2` reads -19.7%.

On to `COc1cc2nc(C)n(CC(=O)NCCO)c(=O)c2cc1OC`, for which the INHIBITION came to 4.82%.

Consider `CCN1CC[C@@]2(C(=O)N3CCOCC3)CCN(C(=O)C(C)C)CC[C@@H]12`, for which the INHIBITION is listed as 14.9%.

Regarding `O=S1(=O)NCC2(CCN(Cc3ccc(Cl)s3)C2)Oc2ncccc21` (configuration not stated), the INHIBITION is 30%.

Take `CC(=O)N1CCOC2(CCN(C(=O)C3CC3)CC2)C1`: the INHIBITION is 85.6%. The result for `Cc1ccc(C(N)c2cccc(S(C)(=O)=O)c2)c(C)c1` (configuration not stated) reads -24.2%; that for `O=C(CN1CCCC1Cn1cccn1)NCCOc1cccc(F)c1` (configuration not stated), 48.4%.

`COc1cc(N2C[C@H]3CC[C@@H](C2)N(CC2CCC2)C3=O)ncn1`: the INHIBITION is reported as 2.15%. Regarding `CCCc1nc(Nc2cccc(C(N)=O)c2)c2c(n1)c(C)nn2CC`, the INHIBITION is -28.15%. For `Cc1cc(NC(=O)c2nn(C3CCS(=O)(=O)C3)c3c2CCCC3)no1` (configuration not stated), the INHIBITION stood at 26.7%. As to `CCN1CCOC(CNCc2cnc(N(CC)CC)s2)C1` (configuration not stated), the INHIBITION is reported as -81.1%. For `Cc1cc(C)n(C2CCCN(C(=O)c3ccc4c(c3)COC4)C2)n1` (configuration not stated), the INHIBITION is listed as 15.815%.

As for `CN(CCCNC(=O)c1ccccc1F)CC(F)(F)F`, the INHIBITION was found to be 52.3%. The result for `CCOCC1CN(S(=O)(=O)N(C)C)Cc2cnn(C)c21` (configuration not stated) reads 33.5%; that for `Cc1cccc(COC2COC3(CCN(S(C)(=O)=O)CC3)C2)n1` (configuration not stated), 44.2%; that for `CCc1nnc(Nc2cccc(C3CCN(S(=O)(=O)N(C)C)CC3)n2)s1`, 53.2%. The result for `CCn1cc(-c2cc(C(F)F)n3nc(CCC(=O)O)nc3n2)cn1` reads 33.7%; that for `O=C(NCc1ccco1)[C@H]1CC[C@@H]2[C@@H](CCN2c2ncc(F)cn2)O1`, 38.1%.
